{"source": "PubChem BioAssay (NCATS)", "note": "Where “and” joins values, the source holds several entries; their conditions need not be identical. Identical values can stand only once. Results filed as inconclusive are left out. Values without a mark were called inactive. Calls of active or inactive are those of the source. The call rests on the fitted dose curve; in most records, active means well fitted inhibition curve with a large enough effect; inconclusive means small, poorly fitted or top-dose-only effect; inactive means no such curve, though single readings can be large or run the other way. Potency means the concentration at half of the fitted maximal effect."}
{"assay": "Confirmatory screen NINDS Rhodamine qHTS for Zika virus inhibitors (AID 1347161); further: nearly all actives have a fitted effect of over 60% in size", "settings": "purified enzyme assay, Rhodamine110 substrate fluorescence, 15 min; series mostly up to 114 µM; activity change, negative = inhibition: at the top concentration", "excerpt": "Avindra Nath, Ph.D., National Institute of Neurological Disorders and Stroke (NINDS), Bethesda, MD\nRadhakrishnan Padmanabhan, Ph.D., Georgetown University (GU), Washington D.C.\nZika Virus causes congenital defects, including microcephaly and is associated with Guillain-Barre syndrome, eningoencephalitis and myelitis in infected adult. […] Using a target-based approach, we hope to establish a screening paradigm to uncover novel, cell-active NS2B-NS3 protease (Zika Virus) specific inhibitors from NCATS' collection of small molecules using qHTS.\nFour assay panel was created to identify potential Zika Virus inhibitors. Namely, (1) GU unlinked NS2B-NS3 AMC tagged protease qHTS, (2) GU unlinked NS2B-NS3 Rhodamine tagged protease qHTS, (3) NINDS linked NS2B-NS3 AMC tagged protease qHTS, (4) NINDS linked NS2B-NS3 Rhodamine tagged protease qHTS. Active compounds were re-acquired and re-screened to confirm inhibition. Inhibitors were further screened against various confirmatory and counterscreens in dose response format.\nEarly Translation Branch (ETB)\nNational Center for Advancing Translational Sciences (NCATS), Rockville, MD\nNational Institute of Health (NIH), Bethesda, Maryland\nFor the linked assay, Nath lab (NINDS) provided the purified linked NS2B-NS3 protease which is consists of hydrophilic domain of NS2B linked to the NS3 protease domain by a flexible (-[…]-) linker. Control compound aprotinin is obtained from Thermo Scientific (#78432; Waltham, Massachusetts). Rhodamine110 substrate ([N-Cbz]-Nle-Lys-Arg-Arg-Rhod110-Arg-Arg-Lys-Nle-[N-Cbz]) was purchased from either Genscript or Bachem.\n1536-well Protease (Rhodamine110 Substrate) Assay:\nBriefly, 3 microL of enzyme (25 nM final concentration), in assay buffer (10 mM Tris-HCl pH 8.0 with 0.01% Tween 20) were dispensed into a 1,536-well solid-bottom black plate (Greiner Bio One, Monroe, NC). Twenty-three nL of compounds (final concentration range 7.28 nM to 114 microM) or control Aprotinin (final concentration range 3.47 nM to 114 microM) were transferred via Wako Pin-tool (Wako Automation, Richmond, VA). Samples were incubated (room temperature, protected from light) for 15 minutes followed by a 1 microL Rhodamine110 substrate addition (1.5 microM final concentration). Plates were then immediately read on a ViewLux High-throughput CCD imager (PerkinElmer, Waltham, MA) equipped with FITC fluorescence optics (480(20) nm excitation, 540(25) nm emission), then incubated (room temperature, protected from light) for 15 minutes (~15% conversion). The change in fluorescence intensity over the 15-minute reaction period was normalized against no-inhibitor and no-enzyme controls and the resulting percent inhibition data were fitted to a 4-parameter Hill equation. Aprotinin was used as intraplate control."}
{"compound": "N#Cc1c(O)c2c(-c3ccc(-c4ccccc4O)cc3)csc2[nH]c1=O", "Potency": "2.2 µM (active) and 2.48 µM (active)"}
{"compound": "CC(C)c1ccccc1Cc1cc(C(=O)Nc2ccc(S(=O)(=O)c3ccccc3C(C)(C)C)cc2)c(O)c(O)c1O", "Potency": "90.3 µM (active)"}
{"compound": "CCS(=O)(=O)c1cccc(-c2cc(C(=O)NC3CCN(C)CC3)c(C)c3[nH]c4ncc(C)cc4c23)c1", "activity change, negative = inhibition": "94.2%"}
{"compound": "O=C(Nc1cc(C(F)(F)F)cc(C(F)(F)F)c1)c1cc(Cl)ccc1O", "Potency": "7.84 µM (active)"}
{"compound": "O=C(O)Cn1nnc(-c2cc(N3CCC(Oc4cc(F)ccc4Br)CC3)no2)n1", "Potency": "35 µM (active)"}
{"compound": "O=c1c2ccccc2nc2n1CCc1c-2[nH]c2ccccc12", "Potency": "62.2 µM (active)"}
{"compound": "Cc1cc(CN2CCN(c3c(Br)cnc4nc(-c5ccc(N6CCN(C)CC6)cc5)[nH]c34)CC2)no1", "activity change, negative = inhibition": "98.8%"}
{"compound": "CCOC(=O)C1=C(C)NC2=C(C(=O)CC(C)(C)C2)C1c1ccc(-c2ccccc2)cc1", "note": "(centres undefined)", "activity change, negative = inhibition": "-48.1%"}
{"compound": "CCN(CC)CCCCNc1ncc2cc(-c3cc(OC)cc(OC)c3)c(NC(=O)NC(C)(C)C)nc2n1", "activity change, negative = inhibition": "113%"}
{"compound": "CCc1c2c(nc3ccc(O)cc13)-c1cc3c(c(=O)n1C2)COC(=O)[C@]3(O)CC", "activity change, negative = inhibition": "-14.2%"}
{"compound": "Cc1c(C)n(Cc2ccc(-c3ccccc3C(=O)O)cc2)c2ccc(C(=O)N[C@@H](C)c3ccc([N+](=O)[O-])cc3)cc12", "Potency": "3.12 µM (active)"}
{"compound": "O=C(O)C1(Cc2cccc(Nc3nccs3)n2)CCC(Oc2cccc(Cl)c2F)CC1", "note": "(centres undefined)", "Potency": "3.5 µM (active)"}
{"compound": "CCN1CCN(Cc2ccc(-c3cc4c(N[C@H](C)c5ccccc5)ncnc4[nH]3)cc2)CC1", "activity change, negative = inhibition": "122% [at 228 µM]"}
{"compound": "COc1cc(C(=O)NS(=O)(=O)c2ccccc2C)ccc1Cc1cn(C)c2ccc(NC(=O)OC3CCCC3)cc12", "Potency": "1.56 µM (active)"}
{"compound": "CCn1cc(-c2ccnc3[nH]c(-c4cccc(CN(C)C)c4)cc23)c(-c2ccc(NC(=O)N(C)C)cc2)n1", "activity change, negative = inhibition": "197%"}
{"compound": "Cc1ccc(C(=O)Nc2cccc(C(F)(F)F)c2)cc1-c1ccc2nc(NCCN3CCOCC3)ncc2c1", "activity change, negative = inhibition": "17.4%"}
{"compound": "COc1cc2c(cc1-c1c(C)noc1C)ncc1[nH]c(=O)n([C@H](C)c3ccccn3)c12", "activity change, negative = inhibition": "5.88%"}
{"compound": "CN1CCC(CNc2ccc3ncc(-c4cccc(OC(F)(F)F)c4)n3n2)CC1", "activity change, negative = inhibition": "323%"}
{"compound": "Cc1cc(N2CCOCC2)cc2[nH]c(-c3c(NC[C@@H](O)c4cccc(Cl)c4)cc[nH]c3=O)nc12", "Potency": "44 µM (active)"}
